ChEMBL document CHEMBL2218924, “A broad activity screen in support of a chemogenomic map for kinase signalling research and drug discovery” (Biochem J, 2013)

Columns and labels:
[1] = biological target: T1, Phosphorylase b kinase gamma catalytic chain, liver/testis isoform (Homo sapiens) (UniProt P15735); conditions: at 1 µM
T1 sequence (whole entry): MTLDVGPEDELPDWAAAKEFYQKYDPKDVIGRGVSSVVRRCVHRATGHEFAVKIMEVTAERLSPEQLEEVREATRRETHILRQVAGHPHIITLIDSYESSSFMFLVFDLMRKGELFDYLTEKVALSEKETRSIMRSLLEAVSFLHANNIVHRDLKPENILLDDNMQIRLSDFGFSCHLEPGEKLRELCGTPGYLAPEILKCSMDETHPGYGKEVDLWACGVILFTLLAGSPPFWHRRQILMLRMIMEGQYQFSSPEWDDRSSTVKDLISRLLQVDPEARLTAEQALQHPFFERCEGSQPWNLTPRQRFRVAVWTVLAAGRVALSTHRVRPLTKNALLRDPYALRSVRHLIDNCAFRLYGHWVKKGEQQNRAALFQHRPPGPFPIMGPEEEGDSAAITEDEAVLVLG

[2] = biological target: T1, Phosphorylase b kinase gamma catalytic chain, liver/testis isoform (Homo sapiens); conditions: at 10 µM
[3] = biological target: Serine/threonine-protein kinase pim-1 (Homo sapiens) (UniProt P11309); conditions: at 1 µM
Sequence of Serine/threonine-protein kinase pim-1 (Homo sapiens) (P11309 whole entry, looked up): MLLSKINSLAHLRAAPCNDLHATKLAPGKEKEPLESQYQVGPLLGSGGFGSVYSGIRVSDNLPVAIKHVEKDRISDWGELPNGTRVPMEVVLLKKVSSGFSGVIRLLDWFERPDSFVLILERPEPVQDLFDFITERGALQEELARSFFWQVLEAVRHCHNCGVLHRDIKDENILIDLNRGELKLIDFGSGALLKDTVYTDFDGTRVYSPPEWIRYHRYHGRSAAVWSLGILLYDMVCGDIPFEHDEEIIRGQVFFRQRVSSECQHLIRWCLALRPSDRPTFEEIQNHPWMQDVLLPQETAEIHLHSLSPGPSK

[4] = biological target: Serine/threonine-protein kinase pim-1 (Homo sapiens) (UniProt P11309); conditions: at 10 µM
[5] = biological target: Serine/threonine-protein kinase pim-2 (Homo sapiens) (UniProt Q9P1W9); conditions: at 1 µM
Sequence of Serine/threonine-protein kinase pim-2 (Homo sapiens) (Q9P1W9 whole entry, looked up): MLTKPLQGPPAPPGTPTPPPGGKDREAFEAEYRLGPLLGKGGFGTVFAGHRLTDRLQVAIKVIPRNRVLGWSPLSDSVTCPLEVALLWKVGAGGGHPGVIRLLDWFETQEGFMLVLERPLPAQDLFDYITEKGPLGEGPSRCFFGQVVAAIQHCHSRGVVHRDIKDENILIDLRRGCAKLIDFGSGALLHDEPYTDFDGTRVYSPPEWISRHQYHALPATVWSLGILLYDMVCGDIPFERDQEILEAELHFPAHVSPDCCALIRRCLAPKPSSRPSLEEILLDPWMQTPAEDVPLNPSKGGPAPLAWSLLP

[6] = biological target: Serine/threonine-protein kinase pim-2 (Homo sapiens) (UniProt Q9P1W9); conditions: at 10 µM
[7] = biological target: Serine/threonine-protein kinase pim-3 (Homo sapiens) (UniProt Q86V86); conditions: at 1 µM
[8] = biological target: Serine/threonine-protein kinase pim-3 (Homo sapiens) (UniProt Q86V86); conditions: at 10 µM
[9] = biological target: Serine/threonine-protein kinase PLK1 (Homo sapiens) (UniProt P53350); conditions: at 1 µM
Sequence of Serine/threonine-protein kinase PLK1 (Homo sapiens) (P53350 whole entry): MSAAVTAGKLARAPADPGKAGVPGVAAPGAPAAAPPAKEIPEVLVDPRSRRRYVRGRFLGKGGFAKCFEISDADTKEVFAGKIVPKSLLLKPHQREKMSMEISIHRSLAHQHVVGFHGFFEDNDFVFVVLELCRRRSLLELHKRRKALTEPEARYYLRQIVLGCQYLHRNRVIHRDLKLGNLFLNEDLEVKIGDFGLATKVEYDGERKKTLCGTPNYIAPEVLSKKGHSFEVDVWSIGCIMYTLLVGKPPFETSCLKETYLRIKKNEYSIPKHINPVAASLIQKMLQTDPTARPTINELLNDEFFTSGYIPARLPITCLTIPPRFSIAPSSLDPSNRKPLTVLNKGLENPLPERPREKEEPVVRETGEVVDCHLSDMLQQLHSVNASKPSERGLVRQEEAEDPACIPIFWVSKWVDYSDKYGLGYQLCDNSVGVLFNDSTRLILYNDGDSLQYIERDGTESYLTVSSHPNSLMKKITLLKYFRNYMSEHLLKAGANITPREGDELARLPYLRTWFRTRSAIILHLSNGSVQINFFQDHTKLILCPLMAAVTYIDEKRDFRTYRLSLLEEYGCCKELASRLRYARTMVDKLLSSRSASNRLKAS

[10] = biological target: Serine/threonine-protein kinase PLK1 (Homo sapiens) (UniProt P53350); conditions: at 10 µM

Row | SMILES | residual activity [1] [%] | residual activity [2] [%] | residual activity [3] [%] | residual activity [4] [%] | residual activity [5] [%] | residual activity [6] [%] | residual activity [7] [%] | residual activity [8] [%] | residual activity [9] [%] | residual activity [10] [%]
1 | O=C1Nc2cc(Br)ccc2/C1=C1/Nc2ccccc2/C1=N\O | 55 | 24 | 67 | 78 | 106 | 85 | 78 | 81 | 79 | 81
2 | O=[N+]([O-])c1ccc(-c2nc(-c3ccc(F)cc3)c(-c3ccncc3)[nH]2)cc1 | 98 | 91 | 99 | 85 | 127 | 139 | 86 | 95 | 88 | 80
3 | CO[C@H]1[C@@H](OC)C[C@H](C)[C@@H](OC)C2=CC(=O)C=C(NC(=O)/C(C)=C/C=C/[C@H](OC)[C@@H](OC(N)=O)/C(C)=C/[C@@H]1C)C2=O | 97 | 100 | 85 | 93 | 99 | 129 | 98 | 96 | 86 | 70
4 | O=C(O)c1ccc2c3c1cccc3c(=O)n1c3ccccc3nc21 | 95 | 72 | 58 | 23 | 14 | 0 | 15 | 1 | 92 | 94
5 | COc1cc2ncnc(N3CCN(C(=O)Nc4ccc(Oc5ccccc5)cc4)CC3)c2cc1OC | 103 | 122 | 111 | 122 | 92 | 149 | 91 | 93 | 63 | 61
6 | O=C1NC(=O)/C(=C\c2ccc3nccnc3c2)S1 | 90 | 50 | 42 | 10 | 75 | 22 | 61 | 14 | 80 | 64
7 | O=C1NC(=O)c2cc(Nc3ccc(F)cc3)c(Nc3ccc(F)cc3)cc21 | 93 | 86 | 49 | 11 | 91 | 31 | 94 | 93 | 95 | 69
8 | Nc1n[nH]c2nnc(-c3c(-c4ccccc4)nn4ccccc34)cc12 | 104 | 98 | 98 | 85 | 123 | 74 | 88 | 83 | 78 | 92
9 | O=c1c2ccccc2[nH]c(=S)n1CCN1CCC(=C(c2ccc(F)cc2)c2ccc(F)cc2)CC1 | 103 | 105 | 89 | 105 | 75 | 133 | 98 | 99 | 104 | 68
10 | CC(C)n1cnc2/c(=N/c3cccc(Cl)c3)nc(NCCO)[nH]c21 | 52 | 33 | 115 | 66 | 137 | 93 | 84 | 71 | 30 | 6
11 | O=C(Nc1cccc(Nc2nccc(Nc3cccc(C(F)(F)F)c3)n2)c1)C1CC1 | 94 | 80 | 66 | 64 | 110 | 119 | 104 | 104 | 78 | 74
12 | Oc1c2ccccc2c2c3c(cccc13)N=N2 | 77 | 15 | 68 | 18 | 58 | 21 | 75 | 59 | 69 | 64
13 | COc1ccc(CNc2nc(N(CCO)CCO)nc3c2ncn3C(C)C)cc1 | 122 | 88 | 87 | 69 | 134 | 130 | 87 | 88 | 69 | 58
14 | O=C1NC(=O)c2c1c1c3ccccc3[nH]c1c1[nH]c3cc(Br)ccc3c21 | 114 | 71 | 28 | 13 | 27 | 6 | 29 | 14 | 90 | 90
15 | Cc1ccc(NC2=CC(=O)c3sc(C)nc3C2=O)cc1 | 114 | 92 | 94 | 85 | 99 | 111 | 91 | 92 | 87 | 89
16 | CC[n+]1c(/C=C/N(C)c2ccccc2)n(-c2ccccc2)c2ccc(-c3nc4ccccc4s3)cc21 | 93 | 63 | 94 | 85 | 101 | 136 | 105 | 107 | 123 | 90
17 | Cc1nc2cc3nc(-c4cccs4)cnc3cc2n1C | 94 | 111 | 100 | 101 | 90 | 121 | 101 | 102 | 118 | 85
18 | Cc1ccc(S(=O)(=O)/C=C/C#N)cc1 | 114 | 111 | 97 | 95 | 111 | 103 | 91 | 102 | 92 | 102
19 | COc1ccc(C(=O)Nc2sc3c(c2C(N)=O)CCCC3)cc1OC | 78 | 84 | 80 | 97 | 87 | 114 | 92 | 97 | 94 | 75
20 | O=Nc1c(-c2c(O)[nH]c3ccccc23)[nH]c2ccccc12 | 25 | 12 | 76 | 47 | 68 | 38 | 94 | 90 | 83 | 103
